Data taken from PubChem BioAssay AID624330 (Southern Research Specialized Biocontainment Screening …, 2012).
The campaign covered roughly 340,000 compounds. About 2,100 (0.62%) were called active.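 The calls were made as follows: active = first-screen hits whose inhibition reached a set limit at any dose in the follow-up dose series; inconclusive = inhibition above the set first-screen limit but never retested; inactive = the rest.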 Not all results are given here. Results with a measured potency or affinity are listed apart.

Biological target: Rac GTPase-activating protein 1 (Homo sapiens) (UniProt Q9H0H5)
Test: MgcRacGAP GTPase-activating activity inhibitors, confirmation, biochemical, ADP Hunter fluorescence, primary and confirmatory (AID 624330);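 also: fluorescence reports GDP produced by GAP-driven GTP hydrolysis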
Conditions: MgcRacGAP-stimulated Rac1 GTP hydrolysis, at 30 µM, stronger effect = higher value, GST-tagged Rac1 F28L mutant substrate

Sequence of Rac GTPase-activating protein 1 (Homo sapiens) (Q9H0H5 whole entry, looked up): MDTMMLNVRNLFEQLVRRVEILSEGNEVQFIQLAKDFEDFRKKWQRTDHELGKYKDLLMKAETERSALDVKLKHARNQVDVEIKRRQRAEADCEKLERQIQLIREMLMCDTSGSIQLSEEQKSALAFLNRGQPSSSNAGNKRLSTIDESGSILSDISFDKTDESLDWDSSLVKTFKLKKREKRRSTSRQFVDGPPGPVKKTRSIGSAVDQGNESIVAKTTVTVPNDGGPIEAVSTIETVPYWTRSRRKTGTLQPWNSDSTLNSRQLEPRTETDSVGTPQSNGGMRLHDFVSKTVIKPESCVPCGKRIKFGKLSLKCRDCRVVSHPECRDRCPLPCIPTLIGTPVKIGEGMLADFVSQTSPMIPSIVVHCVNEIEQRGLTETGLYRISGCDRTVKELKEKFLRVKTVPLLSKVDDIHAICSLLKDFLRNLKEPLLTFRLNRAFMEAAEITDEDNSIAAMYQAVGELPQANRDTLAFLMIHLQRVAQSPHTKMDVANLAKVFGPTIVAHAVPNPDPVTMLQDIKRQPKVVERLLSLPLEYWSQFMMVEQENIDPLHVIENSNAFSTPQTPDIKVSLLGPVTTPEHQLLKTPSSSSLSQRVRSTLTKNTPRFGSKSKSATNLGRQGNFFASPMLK

inhibition, inactive:
Cc1cccc(NS(=O)(=O)c2cccc(C(=O)N3CCCCCC3)c2)c1 7.68%
CCOc1ccc(NC(=O)c2cccs2)c([N+](=O)[O-])c1 9.62%
COc1ccc(COC(=O)N/N=C/c2cccs2)cc1 0.62%
Cc1ccc(/C=C2/SC(=S)N(CCCC(=O)Nc3cc([N+](=O)[O-])ccc3O)C2=O)cc1 3.56%
CCN(CC)CCNS(=O)(=O)c1ccc(Cl)cc1 5.79%
Cc1cc2ncn(-c3ncnc4sc(C)c(C)c34)c2cc1C 6.72%
CC1CCN(C(=O)c2nc[nH]c2C(=O)O[C@H](C)c2ccccc2)CC1 9.03%
O=C(Nc1ccccc1)c1ccc(NC(=O)C2CC2)cc1 3.78%
Oc1ccc(NCc2cccc(OCc3ccccc3)c2)cc1 9.79%
CC(=O)Nc1ccc(S(=O)(=O)Nc2nc3ccccc3nc2Nc2ccc(O)c(C(=O)O)c2)cc1 9.87%
CC(=O)Nc1ccc(S(=O)(=O)Nc2nc3ccccc3nc2Nc2ccccc2)cc1 4.86%
Oc1ccc(NCc2cccc(OCc3ccc(F)cc3)c2)cc1 3.64%
O=C(Nc1ccccc1)C1CCCCC1 -3.44%
CCCC(=O)Nc1ccc(Nc2ccccc2)cc1 22.6%
CC(C)CC(=O)Nc1ccc(Nc2ccccc2)cc1 22.4%
O=C(COC(=O)CNC(=O)c1ccccc1F)Nc1ccc2c(c1)OCO2 4.84%
COC(=O)c1cc(Nc2cc(C)c3ccc(O)cc3n2)cc(C(=O)OC)c1 11.8%
COc1nc(-c2ccccc2)nc(C)c1CC(=O)O 9.59%
Cc1ccc(S(=O)(=O)/N=C(/c2ccc(F)cc2)N(C)C)cc1 8.12%
COCCN(Cc1nc(C2(c3ccc(C)cc3)CCCC2)no1)C(C)C -3.53%
CCOc1ccc(N2C(=O)Nc3ccc(Br)cc3C2(O)C(=O)NCCCN(C)C)cc1 (stereo not given) 8.07%
COC(=O)C(CC(=O)c1ccc(C)cc1)n1cccn1 (stereo not given) 11.3%
CCOC(=O)c1cnc2ccccc2c1Nc1cccc(C(=O)O)c1 -0.21%
CCSc1nnc(NC(=O)[C@H](C)NC(=O)c2ccccc2Cl)s1 9.72%
CCC(=O)Nc1ccc(NC(=S)Nc2ccccc2)cc1 8.45%
CCC(=O)Nc1ccc(C(=O)c2ccccc2)cc1 10.1%
CC(C)C1N=C2c3ccccc3N=C(SCC(=O)NCCc3ccc(S(N)(=O)=O)cc3)N2C1=O (stereo not given) 1.59%
CC(C)C1N=C2c3ccccc3N=C(SCC#N)N2C1=O (stereo not given) 10.5%
COc1ccc(Cl)cc1NC(=O)C1Cc2cc(S(=O)(=O)N3CCCC3)ccc2N1C(C)=O (stereo not given) 2.38%
COc1ccc(CCNC(=O)COC(=O)CCC(=O)c2cccs2)cc1OC 3.28%
COc1cccc(S(=O)(=O)NCc2ccc(C(=O)NCc3ccco3)cc2)c1 13.6%
Cc1ccc(Cl)cc1NC(=S)N1CCC(c2ccccc2)C1 (stereo not given) 7.04%
COc1ccc(OC)c(CN2CCSCC2)c1 36.4%
COc1ccc2oc(=O)cc(CN3CCN(Cc4ccc(OC)c(OC)c4OC)CC3)c2c1 11.2%
COc1ccccc1N1CCN(Cc2ccc(OC)c(OC)c2OC)CC1 28.2%
COc1ccc(CN2CCN(c3ccc(F)cc3)CC2)c(OC)c1OC 8.37%
COc1ccc(CN2CCC(N3CC(C)OC(C)C3)CC2)c(OC)c1 (stereo not given) 29.1%
COc1ccc(OC)c(CN2CCN(Cc3cc(OC)c(OC)c(OC)c3)CC2)c1 -7.74%
COc1ccc(OC)c(CN2CCN(c3ccccc3OC)CC2)c1 19.8%
COc1ccc(CN2CCC(n3nccc3NC(=O)C3CC3)CC2)c(OC)c1OC 8.32%
O=C(c1ccccc1F)N1CCN(c2ccc([N+](=O)[O-])c(NCC3CCCO3)c2)CC1 (stereo not given) 11.1%
COc1ccc(CCNC(=O)C2CCCN2C(=O)Nc2ccc(F)cc2)cc1OC (stereo not given) 7.58%
O=C(CSc1nnc(NC(=O)C2CC(=O)N(c3ccccc3)C2)s1)NCC1CCCO1 (stereo not given) 8.28%
CN(Cc1ccccc1)c1ncc(C=O)s1 11.2%
CCCCC(=O)Nc1ccccc1CC 7.96%
C=CCN1C(=O)CS/C1=N\N=C\c1cccc([N+](=O)[O-])c1 5.94%
CCCCNS(=O)(=O)c1ccc2nc(SCC(=O)Nc3ccccc3Cl)[nH]c2c1 9.77%
CCOc1ccc(NC(=S)N2CCN(C/C=C/c3ccccc3)CC2)cc1 6.87%
Cn1c(=O)n(C)c2cc(NC(=O)CSc3ccccc3)ccc21 6.1%
CSc1ccc(CN2CCC(N3CCC(C(=O)NC4CC4)CC3)CC2)cc1 -3.51%
COc1ccc(CN2CCN(C(=O)c3ccccc3F)CC2)c(OC)c1OC -1.41%
CSc1ccc(CN2CCC(Cc3ccccc3)CC2)cc1 15%
Clc1ccc(OCCCCCN2CCOCC2)cc1 -5.93%
CCOC(=O)Cc1csc(NC(=O)c2c(C)noc2C)n1 7.91%
CCC1=C2CC[C@H]3C(=O)N(C)C(=O)[C@H]3[C@H]2[C@@]2(Cc3ccccc3)C(=NCCOC)OC(=O)N2C1=O 10.6%
C/C(=N\NC(=O)c1nnn(-c2nonc2N)c1CN1CCCCCC1)c1ccc(Br)cc1 -3.03%
CC(Oc1ccc(F)cc1)C(=O)N(Cc1ccccc1)c1c(N)n(Cc2ccccc2)c(=O)[nH]c1=O (stereo not given) 3.15%
CCOC(=O)Nc1ccc(C(N)=O)cc1 10%
CCOC(=O)Nc1ccc(Oc2ccccc2)cc1 1.24%
Cc1ccccc1NC(=O)COc1coc(CN2CCN(Cc3ccccc3)CC2)cc1=O 3.8%
N#Cc1ccc(-c2ccccc2)nc1Sc1ccc(F)cc1 3.11%
Cc1c(/C=N\NC(=O)C2(C)CC2(Cl)Cl)cnn1C (stereo not given) 2.13%
CC(=O)Oc1ccc(/C=C2/C(=O)N(c3ccccc3)N=C2C)cc1 25%
CCOc1cc(/C=C2/C(=O)N(c3ccccc3)N=C2C)ccc1OC(=O)c1cccs1 15.2%
COc1ccc(C(=O)c2coc3ccc(O)c(CN4CCCC4)c23)cc1 8.22%
CN1C2CCC1/C(=C\c1ccccc1F)C(=O)/C2=C/c1ccccc1F 7.33%
CN1C2CCC1/C(=C\c1ccccc1)C(=O)/C2=C\c1ccccc1 12.8%
Cc1ccc(S(=O)(=O)N2CCCCC2)cc1NC(=O)c1c(-c2ccccc2)noc1C 0.74%
O=C(COC(=O)C1CCCCC1)Nc1ccc(S(=O)(=O)N2CCOCC2)cc1 -2.69%
CCCC(c1nnnn1CCOC)N(Cc1cc2cc(C)c(C)cc2[nH]c1=O)CC1CCCO1 (stereo not given) 1.47%
COc1ccc(CN2CCCCCC2)c(C)c1C 11.4%
COc1ccc(CN2CCSCC2)c(OC)c1C 28.9%
COc1cc(Br)c(CN2CCCN(C)CC2)cc1OC 5.08%
COc1cc(OC)c(CN2CCCCCCC2)cc1Br 14.3%
CC(=O)N1CCSc2ccc(S(=O)(=O)Nc3ccc(C)cc3)cc21 8.81%
CC(C(=O)Nc1ccccc1-c1ccccc1)N1CCCCC1 (stereo not given) 0.68%
CN1CCN(C(=O)CCC(=O)c2ccc(F)cc2)CC1 7.21%
COc1ccc(NC(=O)c2ccc3c(c2)C(=O)N(Cc2cccnc2)C3=O)cc1 9.43%
COc1ccc(CN2C(=O)c3ccccc3C2=O)cc1 -0.09%
CC1S/C(=N/N=C/c2cccs2)NC1=O (stereo not given) -9.62%
O=[N+]([O-])c1ccccc1Nc1ccccc1 5.61%
Nc1cc([N+](=O)[O-])ccc1Nc1ccccc1 15.2%
Nc1ccc(Nc2ccc([N+](=O)[O-])cc2[N+](=O)[O-])cc1 25.4%
O=[N+]([O-])c1ccccc1Nc1ccccc1[N+](=O)[O-] -9.22%
CCCCOc1ccccc1N1CCN(CCCN2C(=O)C3CCCN3C2=O)CC1 (stereo not given) 9.54%
Cc1c2cnn(CC(=O)NCCCN3CCCCC3C)c(=O)c2c(C)n1Cc1ccccc1 (stereo not given) 8.86%
Clc1ccc2c(c1)Nc1ccccc1CC2 9.56%
O=C1CCc2ccccc2N1 3.09%
CCn1c(COc2ccc(=O)n(-c3ccccc3)n2)nnc1SC 7.04%
COc1cccc2c1C(=O)c1c(O)c3c(c(O)c1C2=O)C[C@](O)(C(C)=O)C[C@H]3O[C@@H]1C[C@@H](N)[C@@H](O)[C@@H](C)O1 21.3%
COc1cccc2c1C(=O)c1c(O)c3c(c(O)c1C2=O)CC(O)(C(C)=O)CC3OC1CC(N(C)C)C(O)C(C)O1 (stereo not given) 16.8%
CCCCC(=O)OCC(=O)C1(O)Cc2c(O)c3c(c(O)c2C(OC2CC(NC(=O)C(F)(F)F)C(O)C(C)O2)C1)C(=O)c1c(OC)cccc1C3=O (stereo not given) 6.09%
COc1cccc2c1C(=O)c1c(O)c3c(c(O)c1C2=O)CC(O)(C(C)=O)CC3OC1CC(O)C(O)C(C)O1 (stereo not given) 11.6%
COc1cccc2c1C(=O)c1c(O)c3c(c(O)c1C2=O)CC(O)(C(=O)CO)CC3OC1CC(N(C)C)C(O)C(C)O1 (stereo not given) 20.6%
C/C(=N\NC(=O)c1ccc(Cl)c(Cl)c1)c1cccc(NC(=O)C(C)C)c1 10%
